These results are taken from the antibiotic and cytotoxicity screens of Wong et al. (2023).

Screen size: about 39,000 compounds; about 3,300 (8.5%) were called active. Shown is part of a subset that was picked to be rich in actives.

The test relates to HepG2. Put plainly: cytotoxicity call (relative viability < 0.9). The settings on record: 10 µM.
Take `COc1cccc(S(=O)(=O)Nc2ccc3c(c2)[C@H]2C[C@H](CC(=O)NC4CCCCC4)O[C@H](CO)[C@H]2O3)c1`: the cytotoxicity call was “inactive”. For `COc1cccc(S(=O)(=O)N(C)C[C@@H]2Oc3c(NC(=O)Nc4cccc5ccccc45)cccc3C(=O)N([C@@H](C)CO)C[C@H]2C)c1`, the cytotoxicity call is “active”. Regarding `COc1ccc(S(=O)(=O)Nc2ccc3c(c2)C(=O)N([C@@H](C)CO)C[C@@H](C)[C@H](CN(C)CC2CCCCC2)OCCCC[C@H](C)O3)cc1`, the cytotoxicity call is “inactive”. To `CNC(=O)C[C@@H]1CC[C@@H]2[C@H](COC[C@H](O)CN2C(=O)c2ccc3c(c2)OCO3)O1` belongs “inactive”; to `Cc1ccc(S(=O)(=O)Nc2ccc3c(c2)CC(=O)N([C@@H](C)CO)C[C@@H](C)[C@@H](CN(C)Cc2ccncc2)O3)cc1`, “inactive”; to `C[C@@H]1CN([C@H](C)CO)C(=O)Cc2cc(NC(=O)Nc3cccc4ccccc34)ccc2O[C@H]1CN(C)Cc1ccc(Cl)c(Cl)c1`, “inactive”. To `C[C@H](CO)N1C[C@H](C)[C@@H](CN(C)C(=O)Nc2ccc(F)cc2)Oc2ccc(NC(=O)CCCCCC(=O)Nc3ccccc3N)cc2CC1=O` belongs “inactive”; to `COc1ccc(S(=O)(=O)Nc2ccc3c(c2)C(=O)N([C@H](C)CO)C[C@@H](C)[C@H](CN(C)C(=O)Nc2cccc4ccccc24)O3)cc1`, “inactive”. With `Cc1noc(C)c1NC(=O)N(C)C[C@@H]1OCCCC[C@H](C)Oc2ccc(NC(=O)CCC(F)(F)F)cc2C(=O)N([C@@H](C)CO)C[C@H]1C`, the cytotoxicity call is “inactive”. In the case of `C[C@@H]1CN([C@@H](C)CO)C(=O)c2cc(NC(=O)Nc3ccccc3)ccc2O[C@H]1CN(C)CC1CCCCC1`, the cytotoxicity call was “inactive”. Take `NCc1cn(-c2ccccc2)nc1C12CC3CC(CC(C3)C1)C2`: the cytotoxicity call was “active”. Take `COc1ccc(CN2C[C@H](C)[C@H](OC)CN(C)C(=O)c3cc(NC(=O)c4nc5ccccc5s4)ccc3OC[C@@H]2C)cc1`: the cytotoxicity call is “inactive”.

As for `Cc1noc(C)c1S(=O)(=O)Nc1ccc2c(c1)C(=O)N([C@H](C)CO)C[C@@H](C)[C@@H](CN(C)S(=O)(=O)c1cn(C)cn1)OCCCC[C@@H](C)O2`, the cytotoxicity call was “inactive”. With `C[C@@H]1CN([C@H](C)CO)C(=O)c2cc(NC(=O)Nc3ccc(C(F)(F)F)cc3)ccc2O[C@@H]1CN(C)Cc1ccc(C(=O)O)cc1`, the cytotoxicity call is “inactive”. Consider `COC(=O)[C@H](Cc1ccc(-n2cc(-c3ccc(C(=O)NO)s3)nn2)cc1)N1CC2=C[C@H]([C@@H](O)Cc3ccccc3)n3c(=O)n(C)c(=O)n3[C@@H]2[C@@H](C2CC2)O1`, for which the cytotoxicity call is “inactive”.

`NCCCC[C@H](N)C(=O)O`: the cytotoxicity call was “inactive”.

On to `C[C@@H]1CN([C@@H](C)CO)C(=O)Cc2cc(NC(=O)Nc3ccc(C(F)(F)F)cc3)ccc2O[C@H]1CN(C)Cc1ccc(-c2ccccc2)cc1`, for which the cytotoxicity call is “active”. In the case of `C[C@H]1CN([C@@H](C)CO)C(=O)c2cc(NC(=O)Nc3ccc(F)cc3)ccc2O[C@H]1CN(C)Cc1ccc(Oc2ccccc2)cc1`, the cytotoxicity call is “inactive”. To `C[C@H](CO)N1C[C@H](C)[C@@H](CN(C)C(=O)Nc2ccc(C(F)(F)F)cc2)Oc2ccc(NC(=O)Nc3cccc4ccccc34)cc2CC1=O` belongs “inactive”; to `COc1ccc(CN(C)C[C@H]2Oc3ccc(NC(=O)CCCCCC(=O)Nc4ccccc4N)cc3CC(=O)N([C@H](C)CO)C[C@H]2C)cc1`, “inactive”; to `C=CCOC(=O)[C@@H]1[C@H]2C(=O)O[C@H](c3ccccc3)[C@H](c3ccccc3)N2[C@H](c2ccc(OCCOC(=O)[C@H]3C[C@H]4C(=O)N[C@@H](CCCCNC(C)=O)C(=O)N4[C@H]3c3cccc(OCCO)c3)cc2)[C@@]12C(=O)Nc1ccc(I)cc12`, “inactive”. In the case of `C[C@@H]1CN([C@H](C)CO)C(=O)c2cccc(NC(=O)NC3CCCCC3)c2O[C@H]1CN(C)Cc1ccc(-c2ccccc2)cc1`, the cytotoxicity call was “inactive”. Turning to `CCOC(=O)N[C@@H]1CC(=O)N(C2CC2)C1`, the cytotoxicity call was “inactive”.

As to `C[N+](C)(C)CC(O)CC(=O)[O-]` (stereo unspecified), the cytotoxicity call is “active”.

As to `OCc1cccc(CO)c1F`, the cytotoxicity call was “inactive”. In the case of `C[C@@H]1CN([C@H](C)CO)C(=O)Cc2cc(NS(=O)(=O)c3ccc(Cl)cc3)ccc2O[C@H]1CN(C)Cc1ccc(-c2ccccc2)cc1`, the cytotoxicity call was “inactive”. Then `COc1ccc2c(c1)c(-c1ccccc1)nn2-c1ccc(C)cc1`, with “inactive”; and `COCCOC(=O)N1C(=O)[C@@]2(c3cc(C#CC4=CCCCC4)ccc31)[C@H](C(=O)N1CCc3cc(OC)c(OC)cc3C1)[C@H]1C(=O)O[C@H](c3ccccc3)[C@H](c3ccccc3)N1[C@@H]2c1ccc(O)cc1`, with “inactive”.

As for `CCCCNC(=O)N1C[C@@H]2[C@H](CN)[C@@H]2C1`, the cytotoxicity call is “inactive”. In the case of `O=C(O)c1ccc2ccccc2c1`, the cytotoxicity call was “inactive”.

As for `C[C@@H]1CN([C@H](C)CO)C(=O)c2cc(NS(C)(=O)=O)ccc2O[C@H]1CN(C)Cc1ccc(C(F)(F)F)cc1`, the cytotoxicity call was “inactive”. As to `CC(C)c1ccc(/C=C/C(=O)O)cc1`, the cytotoxicity call was “inactive”. Turning to `C[C@H]1CCCCO[C@H](CN(C)C(=O)C2CCCCC2)[C@@H](C)CN([C@@H](C)CO)C(=O)c2cc(NC(=O)Nc3ccc(C(F)(F)F)cc3)ccc2O1`, the cytotoxicity call is “inactive”.

As for `CCCC[P+](CCCC)(CCCC)Cc1ccc(NC(=O)[C@H](Cc2ccc3ccccc3c2)N/C(=N/C2CCCCC2)NC2CCCCC2)cc1`, the cytotoxicity call was “inactive”. Turning to `CO[C@H]1CN(C)C(=O)c2cc(NS(=O)(=O)CC(F)(F)F)ccc2OC[C@@H](C)N(Cc2ccccn2)C[C@@H]1C`, the cytotoxicity call was “inactive”. In the case of `C[C@@H]1CCCCO[C@H](CN(C)Cc2ccc(C(F)(F)F)cc2)[C@@H](C)CN([C@@H](C)CO)C(=O)c2cc(NS(=O)(=O)c3ccccc3)ccc2O1`, the cytotoxicity call is “inactive”. For the compound `C[C@@H]1CN([C@@H](C)CO)C(=O)Cc2cc(NS(=O)(=O)c3ccccc3)ccc2O[C@H]1CN(C)Cc1ccc(Cl)c(Cl)c1`, the cytotoxicity call is “active”. Consider `C[C@H]1CN([C@@H](C)CO)C(=O)c2cc(NC(=O)Nc3cccc4ccccc34)ccc2O[C@H]1CN(C)Cc1ccc(C(=O)O)cc1`, for which the cytotoxicity call is “inactive”. Regarding `CCCCC[C@@H](C)N`, the cytotoxicity call is “inactive”.
